Screens as filed in PubChem BioAssay.
Only some compounds are listed: those with a hit (about 12% of all), similar ones and a draw of the others.
HP1b binding inh: HP1-beta chromodomain-methylated histone interaction inhibition | P83916 | AlphaScreen HP1-beta / biotin-H3K9me3 peptide binding | Potency, µM (doses to about 114 µM), for inactives: top-dose activity change, negative = inhibition, hits mostly inhibitors | actives 0.56% (n = 390,000) | AID 540317; further: nearly all actives have a fitted effect of over 70% in size
Target sequence (P83916 whole entry, looked up): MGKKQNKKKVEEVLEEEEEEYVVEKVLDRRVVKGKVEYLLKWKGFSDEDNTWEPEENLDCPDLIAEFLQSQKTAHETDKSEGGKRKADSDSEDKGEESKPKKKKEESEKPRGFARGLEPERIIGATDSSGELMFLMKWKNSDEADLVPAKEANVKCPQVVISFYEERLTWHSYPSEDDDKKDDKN
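HP1-beta protein (50 nM final) preincubated 30 min at room temperature with biotinylated H3(1-18)K9me3 peptide (50 nM) in PBS pH 7.4, 0.01% Tween-20, then compound added for 30 min. AlphaScreen streptavidin donor/nickel chelate acceptor beads (10 ug/mL final), 30 min dark, luminescence read.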
G9a inh: blocks human histone lysine methyltransferase G9a. Q96KQ7. G9a H3K9 monomethylation, AlphaScreen, 2 h. Potency, µM (titrated, usually from 102 µM), for the others: top-dose activity, negative = inhibition, actives largely listed as inhibitors. actives 8.8% (n = 350,000). AID 504332; further: on the % scale 0 is the no-effect control and ±100 the full control effect; nearly all actives have a fitted effect of over 75% in size
Target sequence (Q96KQ7 913-1193 limits assumed): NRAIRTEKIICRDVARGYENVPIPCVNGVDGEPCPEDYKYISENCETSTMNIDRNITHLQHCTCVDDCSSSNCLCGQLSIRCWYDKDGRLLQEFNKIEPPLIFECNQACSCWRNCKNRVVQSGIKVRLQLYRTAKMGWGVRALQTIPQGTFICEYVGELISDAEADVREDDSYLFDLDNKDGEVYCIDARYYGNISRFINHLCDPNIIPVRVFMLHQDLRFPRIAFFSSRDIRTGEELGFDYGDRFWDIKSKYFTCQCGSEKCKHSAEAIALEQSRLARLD
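Using a bead-based AlphaScreen, monomethylated H3K9 product from 2 h room-temperature reactions (G9a 20 nM, peptide 500 nM, SAM 20 uM) was detected with 0.5 ug/mL rabbit anti-H3K9me1 antibody.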
PLK1 PBD inh: PLK1 (human) polo-box domain binding inhibition; P53350; Plk1 PBD binding of FITC phosphopeptide, fluorescence polarization; Potency, µM, for inactives: max response, negative = inhibition, most hits filed as inhibitors; actives 2.8% (n = 360,000); AID 720504; further: series mostly up to about 57 µM; on the % scale 0 is the no-effect control and ±100 the full control effect; nearly all actives have a fitted effect of over 65% in size
BAZ2B inh: BAZ2B (human) inhibition; Q9UIF8; AlphaScreen BAZ2B-H3K14Ac peptide displacement; Potency, µM (doses to about 114 µM), for the others: at the highest dose activity change, negative = inhibition, actives largely listed as inhibitors; actives 4.4% (n = 360,000); AID 504333; further: on the % scale 0 is the no-effect control and ±100 the full control effect; nearly all actives have a fitted effect of over 60% in size
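AlphaScreen luminescence quantifies BAZ2B engagement of H3K14Ac peptide; the protein and biotinylated peptide are both at 50 nM final, buffer PBS pH 7.4 with 0.01% Tween-20, all steps at room temperature.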
Sfp inh: Sfp phosphopantetheinyl transferase inhibition | Q9F4F7 | Biochemical Sfp PPTase activity, qHTS | Potency, µM, without a hit: largest response in the series, negative = inhibition, actives largely listed as inhibitors | actives 3.5% (n = 310,000);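 further: the enzyme is Sfp with the accession as filed and its product quenches rhodamine fluorescence; 0% = enzyme reaction without inhibitor and -100% = no enzyme wells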
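Buffer: 50 mM Hepes-Na pH 7.6, 10 mM MgCl2, 0.01% Nonidet P-40, 0.01% BSA. Enzyme 15 nM, pre-exposed to compound 15 min; substrates then added and fluorescence change tracked over 30 min.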
JMJD2A Tudor: inhibitors of human JMJD2A Tudor domain. O75164. AlphaScreen JMJD2A-Tudor / H3K4me3 peptide binding. Potency, µM (highest dose often 114 µM), for the others: at the top dose activity change, negative = inhibition, hits mostly inhibitors. actives 4.4% (n = 390,000); further: on the % scale 0 is the no-effect control and ±100 the full control effect; nearly all actives have a fitted effect of over 50% in size
An asterisk follows results filed as active; u = inconclusive; x = no result shown; [ ] = remark or other dose. The call rests on the fitted dose curve; in most records, active means well fitted curve in the direction sought with a large enough effect; inconclusive means small, poorly fitted or top-dose-only effect, or another doubt; inactive means no such curve, though single readings can be large; an effect the other way counts as inactive or inconclusive. Potency means the concentration at half of the fitted maximal effect.

SMILES	HP1b binding inh	G9a inh	PLK1 PBD inh	BAZ2B inh	Sfp inh	JMJD2A Tudor
O=C(Cc1sc(Nc2ccccc2)nc1-c1ccccc1)NCc1ccccc1	u	50.1µM*	-4.4%	-7.1%	u	-28.8%
C/C(=N\NC(=O)c1nnn(-c2nonc2N)c1CN1CCCCC1)c1ccccc1O	20.8%	11.4%	-6.5%	44.7µM*	3.3%	u
Cc1ccn(CC(=O)N/N=C/c2cc([N+](=O)[O-])ccc2O)n1	31.5%	20.0%[59 µM]	7.3%	35.5µM*	6.4%	22.4µM*
Cc1ccc(CN2CCN(/N=C\C=C\c3ccccc3)CC2)cc1	u	35.5µM*	-9.1%	28.2µM*	-12.2%	39.8µM*
CC1CCCCN1C(=O)COC(=O)c1cccc(NS(=O)(=O)c2ccccc2)c1 (stereo unspecified)	16.5%	56.2µM*	4.5%	-12.0%	x	-9.5%
Cc1ccc(CNC(=O)CSc2ncc3c(n2)-c2ccc(Cl)cc2N(Cc2ccccc2)S3(=O)=O)cc1	13.5%	-7.9%[59 µM]	x	-9.6%	x	-6.2%
Cc1cccn2c(CNCCc3ccco3)c(C(=O)N3CCOCC3)nc12	5.5%	x	-2.0%	-19.5%	0.7%	-9.7%
COc1ccccc1CNCC(=O)Nc1ccc(N2CCOCC2)cc1	8.3%	4.47µM*	u	50.1µM*	-8.4%	39.8µM*
O=C1C2C3C=CC(C4CC34)C2C(=O)N1/N=C/c1ccc(-c2ccc(Cl)cc2[N+](=O)[O-])o1 (stereo unspecified)	u	35.5µM*	-7.1%	u	-27.1%	u
C=CCN1C(=O)/C(=C\C(C)=C\c2ccccc2)SC1=S	u	24.3%[0.501 µM]	-6.8%	u	11.5%	u
CCOC(=O)[C@]12CCCC=C1N(Cc1ccc(Cl)cc1Cl)C(=O)[C@H](CC(=O)NCC13CC4CC(CC(C4)C1)C3)C2	x	x	-16.0%	x	x	x
CCOc1ccc(S(=O)(=O)NC2CCCCCC2)cc1	64.6%	-4.2%	-1.0%	-1.5%	1.5%	-4.5%
Cc1ccc(S(=O)(=O)N2CCCN(c3nc(-c4cccs4)nc4ccccc34)CC2)cc1	38.9%	x	x	x	x	-13.5%
NC(=O)c1c(-c2cccs2)csc1N	-12.3%	-50.0%[12.7 µM]	-18.4%	u	39.8µM*	u
O=C(COc1ccc([N+](=O)[O-])cc1)Nn1cnnc1	-17.5%	u	21.2µM*	x	2.8%	-20.3%[11.4 µM]
O=C(NCCOc1cccc(Cl)c1Cl)c1cc(-n2cnnc2)ccc1Cl	29.5%	19.7%[2.33 µM]	-8.4%	12.2%	11.7%	-16.7%
CCOC(=O)c1c(CSc2ccccc2)n(C)c2cc(Br)c(OCC(O)CNC(CO)(CO)CO)cc12 (stereo unspecified)	56.2µM*	39.8µM*	-4.2%	u	u	u
Cc1ccc(S(=O)(=O)/N=C2/NC(=O)/C(=C/c3cc([N+](=O)[O-])ccc3O)S2)cc1	16.4%	11.2µM*	3.7%	-29.0%	-57.7%	-31.8%
C(=N\NC1=Nc2cccc3cccc1c23)/c1ccccc1	-11.2%	-4.7%[59 µM]	u	u	u	-29.3%
Cc1cccc(N2CCN(C(=O)Cn3cccc3)CC2)c1C	-9.4%	50.1µM*	-13.8%	u	-4.2%	u
Nc1n[nH]c(C2CC2)c1N=Nc1ccc(Cl)cc1	-15.6%	50.1µM*	-3.4%	u	17.1%	44.7µM*
COc1ccc2c(c1)c(CC(=O)NCc1ccc3c(c1)OCO3)c(C)n2C(=O)c1ccc(Cl)cc1	x	x	x	x	0.1%	x
COc1cccc(CNC(=O)C(=O)NCC(c2cccs2)S(=O)(=O)c2cccs2)c1 (stereo unspecified)	26.6%	5.1%[59 µM]	x	-2.6%	x	-6.2%
CCCNC(=O)c1cc2c(c(-c3cccc(-c4cc5ccccc5o4)c3)n1)[C@H](CCO)N(C(=O)NC(C)C)C2	x	x	-7.5%	x	x	x
CCN(CC)S(=O)(=O)c1ccc2nc(NC(=O)c3cccnc3)sc2c1	8.0%[57 µM]	11.2%[59 µM]	x	2.8%	x	-9.1%
SMILES	HP1b binding inh	G9a inh	PLK1 PBD inh	BAZ2B inh	Sfp inh	JMJD2A Tudor
CC(C)c1ccccc1-n1c(-c2cccnc2)n[nH]c1=S	30.7%	-35.7%[12.7 µM]	-5.3%	-20.1%	-12.2%	10µM*
CCC(C(=O)NCCc1cc(OC)ccc1OC)n1nc(C)c2sc3ccccc3c2c1=O (stereo unspecified)	27.2%	4.8%[59 µM]	x	-8.7%	x	-20.5%
CSCCC(NC(=O)c1cc(CC(C)C)oc1C)C(=O)O (stereo unspecified)	65.4%	-10.0%[59 µM]	-8.3%	-5.9%	-2.2%	-9.3%
COc1cc(/C=N/NC(=O)c2ccncc2)ccc1OCCN1CCCCC1	3.3%	4.7%[59 µM]	-5.4%	5.0%	12.7%	-8.5%
O=C(c1ccc(-c2ccccc2Cl)o1)N1CCN(c2ccccc2O)CC1	-17.0%	17.8µM*	-6.7%	u	x	u
Cc1cc(C(=O)CCl)c(C)n1CCc1ccccc1	u	50.1µM*	26.7µM*	-22.5%	20µM*	44.7µM*
Cc1cc(CN(C)C(=O)c2cc(COc3ccc(C)c(C)c3)on2)on1	28.4%	66.1%	-3.5%	10.8%	10.1%	0.7%
Cc1ccc(-c2nc3cc(Cl)ccc3o2)cc1NC(=O)c1cc2ccccc2o1	13.3%	-3.5%[59 µM]	x	2.3%	x	-15.7%
CCC1CCc2sc(C(=O)N(C)CC(=O)Nc3ccc(N4CCOCC4)cc3)cc2C1 (stereo unspecified)	3.5%	44.7µM*	-2.6%	-3.6%	x	-31.1%
Cc1cc(C)n(CC(=O)NNC(=O)C2CC(=O)N(Cc3ccccc3Cl)C2)n1 (stereo unspecified)	35.7%	44.7µM*	0.8%	-1.3%	26.0%	-3.7%
Cc1n[nH]c(C)c1SCC(=O)Nc1ccc(F)cc1	26.4%	10.2%[59 µM]	-11.5%	0.8%	21.8%	-16.5%
O=C(NCC(c1cccnc1)N1CCc2ccccc2C1)c1ccc(F)c(F)c1 (stereo unspecified)	35.2%	u	x	-1.2%	x	0.3%
CSc1ccccc1OCc1cc(C(=O)N2CCN(c3ncccn3)CC2)no1	7.8%	56.2µM*	-12.3%	-27.2%	u	u
O=C(c1ccccc1)c1nn(-c2ccc(Cl)cc2)c(=O)cc1C(F)(F)F	-16.6%	8.5%	-8.2%	-31.3%	-5.5%	-25.2%[57.1 µM]
Cc1cc(C)nc(Sc2ccc(/C=C(\C#N)C(N)=O)o2)n1	14.4%	-1.3%[59 µM]	-0.1%	-1.6%	5.6%	-7.3%
CCCCN(CC)Cc1c(O)ccc2c(-c3ccccc3)cc(=O)oc12	20.8%	u	26.7µM*	5.0%	0.3%	0.7%[11.4 µM]
CC(C)(C)OC(=O)N1CCc2onc(-c3ccccc3[N+](=O)[O-])c2C1=O	x	x	3.4%	x	x	x
CCCCN(C)C(=O)C1CCN(Cc2cccnc2)CC1	u	14.1µM*	-3.6%	79.4µM*	-17.4%	28.2µM*
CC(C)(C)c1csc(NNC(=O)c2ccc(Br)cc2)n1	-7.0%	-34.5%	-25.6%	x	-19.7%	-31.2%
